Bioassay records deposited in PubChem by National Center for Advancing Translational Sciences (NCATS).
TRHR PAM: TRH receptor (human) allosteric enhancement; TRHR cells, fluo-8 calcium fluorescence, EC20 TRH enhancement; enhancement, % at 2 µM; actives 0.66% (n = 360,000); AID 493056; in the data active means enhancement above about 30%; further: 0% is about no effect
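TRHR-expressing cells loaded with fluo-8 calcium dye were read kinetically (ex 480/em 530) during compound addition, then stimulated with an EC20 of TRH (10 nM final). Enhancement of the Gq-mediated intracellular calcium response was scored.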
TRPML1 ag: human mucolipin-1 channel agonism. activation, % (concentration not given with the values). TRPML1-expressing cells, Ca2+ dye fluorescence, FDSS. Q9GZU1. actives 0.12% (n = 410,000); in the data active means activation above about 50%; inconclusive means mostly about 30% to 49%; further: 0% is about no effect
Target sequence (Q9GZU1 whole entry, looked up): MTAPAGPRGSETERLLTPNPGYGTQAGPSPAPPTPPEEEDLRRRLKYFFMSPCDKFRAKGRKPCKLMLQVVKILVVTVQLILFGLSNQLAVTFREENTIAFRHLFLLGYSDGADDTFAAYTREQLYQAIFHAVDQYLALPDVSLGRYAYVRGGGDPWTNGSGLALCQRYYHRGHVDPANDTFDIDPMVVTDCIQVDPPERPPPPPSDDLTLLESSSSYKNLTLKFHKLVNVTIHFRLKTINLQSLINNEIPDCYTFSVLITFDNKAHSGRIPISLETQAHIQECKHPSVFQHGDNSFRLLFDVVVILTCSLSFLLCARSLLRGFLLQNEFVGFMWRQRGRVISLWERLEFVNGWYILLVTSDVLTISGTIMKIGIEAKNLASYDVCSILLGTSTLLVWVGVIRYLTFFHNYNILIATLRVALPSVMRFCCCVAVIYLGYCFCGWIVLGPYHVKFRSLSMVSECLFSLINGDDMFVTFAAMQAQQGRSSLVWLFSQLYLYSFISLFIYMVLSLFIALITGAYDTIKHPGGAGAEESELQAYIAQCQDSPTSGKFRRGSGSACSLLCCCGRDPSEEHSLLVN
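Kinetic FDSS Ca2+ read in Tet-induced TRPML1-DL cells (ABD Ca8 dye plus quencher, 45-90 min RT loading): baseline, then compound, then 110 s agonist window; EC80 agonist 54-4 at 4uM final added afterwards for a 110 s antagonist window.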
TRPML1 blocker: inhibitors of human TRPML1 channel | Q9GZU1 | TRPML1-inducible cells, Ca2+ dye fluorescence, FDSS; active compounds read low; inhibition of EC80 agonist-evoked calcium signal | activity change, negative = inhibition, % (no concentration beside the values) | actives 0.02% (n = 390,000) | AID 624415; in the data active means activity change below about -50%; inconclusive means between about -30% and that limit;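 further: stimulus is agonist 54-4 at its EC80 concentration; on the % scale 0 is the no-effect control and ±100 the full control effect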
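Tet-induced TRPML1-DL cells loaded with Ca8 no-wash calcium dye were read kinetically on FDSS. Compound addition was followed by EC80 agonist 54-4 (4 uM final); inhibition was read over 110 s.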
PTHR1 agonist: agonists of human PTHR1 parathyroid hormone receptor. Potency, µM (doses to about 115 µM), for inactives: at the top dose activation, hits mostly activators. actives 0.075% (n = 410,000). Q03431. HEK293 GP2 PTHR1 cells, GloSensor cAMP luminescence, 1 h; further: potency means the concentration at half of the fitted maximal effect; nearly all actives have a fitted effect of over 55% in size
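HEK-293-derived GP2 cells expressing PTHR1 and a GloSensor cAMP reporter, 3,000/well, plated overnight, given luciferin plus IBMX (each 0.5 mM as added) for 1 h at 37 °C, then compound for 1 h at 37 °C. Luminescence was read after 15 min at room temperature.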
HEK293 tox: cytotoxicity in counter-screen for GLP-1R inverse agonists; AID 624418; HEK293 cAMP-luciferase reporter cells, luminescence, 24 h; actives 0.13% (n = 410,000); Potency, µM (doses to about 38.3 µM), for inactives: at the top dose activity change, negative = inhibition, most hits filed as inhibitors;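 further: loss of luciferase light is scored as toxicity; potency means the concentration at half of the fitted maximal effect; on the % scale 0 is the no-effect control and ±100 the full control effect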
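Quantitative HTS format, 1536 wells, 200 cells/uL seeded. Compounds: 23 nL, 24 h, 37 °C. Detection: luciferase reagent, luminescence at 12 min RT; decreased signal taken as cytotoxic.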
TRHR agonist: agonists of human TRH receptor. P34981. TRHR cells, calcium flux fluo-8, FDSS agonist mode. activation, % at 2 µM. actives 0.18% (n = 360,000). AID 493084; in the data active means activation above about 30%; further: 0% is about no effect
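In this calcium-flux screen, cells bearing human TRHR are dye-loaded with fluo-8, baselined for 10 cycles, then exposed to library compounds; positive kinetic calcium responses during the agonist phase mark hits, with TRH as control.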
The depositor's hits bear a star; i = inactive; ? = inconclusive; . = no result shown; [ ] = another dose, or the depositor's remark. Compounds with a hit are over-represented: about 0.93% of the library has one in this group of screens. Unless noted, the call rests on the fitted dose curve; in most records, active means well fitted curve in the direction sought with a large enough effect; inconclusive means small, poorly fitted or top-dose-only effect, or another doubt; inactive means no such curve, though single readings can be large; an effect the other way counts as inactive or inconclusive.

SMILES | TRHR PAM | TRPML1 ag | TRPML1 blocker | PTHR1 agonist | HEK293 tox | TRHR agonist
CCC(=O)c1c[nH]c(C(=O)NCc2cccs2)c1 | 1 | 0 | -8 | i | 1% | 0
COc1ccc(/C=C/c2nccc3ccccc23)cc1OC | . | -1 | . | . | . | .
COc1cc2cncnc2cc1OCCCCC(N)=O | . | 0 | . | . | . | .
S=c1[nH]c(-c2ccccc2)cn1/N=C/c1ccccc1Br | 0 | -1 | 18 | i | 1%[0.307 µM] | 2
Cc1ccccc1CN1Cc2cccc3c2[C@H](C=CC3)CC1=O | . | 0 | . | . | . | .
CCOC(=O)c1c2c(n(-c3ccc(OC)cc3)c1C)C(=O)C(=O)c1ccccc1-2 | . | 1 | 17 | -22% | 3.2µM* | .
Cc1ccc(-c2c[n+](CC(=O)Nc3c(C)cccc3C)c3n2CCC3)cc1 | -1 | 1 | 0 | i | 6% | 0
NC(=S)NN=C1c2ccccc2-c2c(F)c(F)c(F)c(F)c21 | . | 0 | -10 | -63% | 11µM* | .
Cc1ccc(-n2ncc3c(NCCCn4ccnc4)ncnc32)cc1 | 31* | 0 | -1 | i | 20% | 0
CC(C)CC(c1nnnn1Cc1cccs1)N1CCN(c2nc3ccccc3s2)CC1 (centres undefined) | 4 | 74* | -11 | i | -21% | -1
C=CCC1=C/C(=C\c2c(N)n3nc(CC(=O)N4CCCC4)sc3nc2=O)C=C(OC)C1=O | 7 | 68* | -10 | i | -14% | 187*
Cc1c(C2=CCN(S(=O)(=O)c3ccc(CC(C)C)cc3)CC2)c2ccccc2n1CC(=O)N1CCCC1 | 5 | 3 | ? | 45µM* | 7% | -2
Cc1ccc(C2C(C#N)=C(N)Oc3cc(N)ccc32)cc1 (centres undefined) | -1 | . | . | -10% | -2% | 0
O=C(Nc1nc2ccccc2n1CCN1CCOCC1)c1ccc(COc2ccccc2Br)o1 | 4 | 0 | 0 | -23% | 3.5µM* | -1
CCN(CC(=O)NC(=O)NCc1ccco1)Cc1nc2ccccc2c(=O)[nH]1 | 2 | 0 | 9 | -28% | 11µM* | 1
O=c1oc2c(CN3CCCCC3)c(O)ccc2cc1-c1nc2ccccc2[nH]1 | 40* | 19 | 11 | i | i | 261*
CN(C)c1ccc(/C=C2\SC(=S)N(Nc3ncc(C(F)(F)F)cc3Cl)C2=O)cc1 | 27 | 53* | -4 | i | -3% | 80*
COC(=O)c1cc2c(n1S(=O)(=O)c1ccc(C)cc1)C(=O)C(=O)c1[nH]cc(C(=O)OCc3ccccc3)c1-2 | . | 0 | -1 | -16% | 4µM* | .
COC(=O)C1=C(C)N(Cc2ccccc2)C(=NCC2CC2)N[C@H]1c1ccc(Br)cc1 | 32* | . | . | . | . | 5
CCn1c(C)c2c([n+]1CC)CC(C)(C)CC2=O | 3 | 1 | -3 | -3%[57.5 µM] | 10% | 0
CCCCC(=O)NC(=S)NNC(=O)c1ccc(Cl)cc1Cl | 1 | -1 | 15 | i | 0%[0.307 µM] | 0
COc1ccc(-n2c(O)c(/C=N/NS(=O)(=O)c3ccc(C)c([N+](=O)[O-])c3)c3ccccc3c2=O)cc1OC | 2 | 13 | -8 | -11% | 34% | 1
Cc1ccccc1C(=O)NNC(=S)NC(=O)c1ccccc1 | -23 | ? | 1 | -6% | -22% | 59*
O=C(O)c1ccc2c(=O)[nH]c(CCl)nc2c1 | 33* | -1 | -14 | i | 3% | 1
CN(C)S(=O)(=O)c1cccc(NC(=O)COC(=O)CCOc2ccccc2)c1 | 33* | -1 | -15 | i | -5% | 0
SMILES | TRHR PAM | TRPML1 ag | TRPML1 blocker | PTHR1 agonist | HEK293 tox | TRHR agonist
C#CCn1c(=NC(=O)c2ccc(S(=O)(=O)N3CCc4ccccc4C3)cc2)sc2cc(S(N)(=O)=O)ccc21 | 3 | 0 | -6 | i | 3.5µM* | 2
O=C(c1cnn2c(C(F)F)cc(-c3ccccc3)nc12)N1CCc2ccccc2C1 | -10 | 58* | -3 | -31% | -2% | 0
COc1ccc(C2Nc3ccccc3C(=O)N2Cc2ccco2)cc1 (centres undefined) | . | -1 | . | . | . | .
COC(=O)CC1COc2ccccc2N1C(=O)c1cccc(Cl)c1 (centres undefined) | -2 | 1 | 27 | i | 3% | 0
Cc1ccc(S(=O)(=O)c2ccc([N+](=O)[O-])o2)cc1 | . | 1 | 3 | -37% | 5.6µM* | .
COc1ccccc1NS(=O)(=O)c1ccc(N/N=C/c2c(C)nn(-c3ccccc3)c2N2CCCC2)c([N+](=O)[O-])c1 | 0 | 0 | 3 | i | 8% | 0
CC(C)CC(NC(=O)c1ccc(Cl)cc1)C(=O)O (centres undefined) | 33* | 1 | -5 | i | 8% | 0
O=c1cc(-c2ccccc2)nc2n1Cc1ccccc1-2 | 31* | 2 | 6 | 15%[57.5 µM] | 1% | 1
O=C(NC1C2CC3CC(C2)CC1C3)C1CC1 (centres undefined) | -11 | 0 | -7 | i | -6% | 0
CSCCC(NS(=O)(=O)c1ccc2c(c1)oc(=O)n2C)C(=O)N1CCN(c2cccc(Cl)c2)CC1 (centres undefined) | 38* | 2 | -2 | i | 3% | 0
CC(=O)c1sc2nc(-c3cccs3)cc(C(F)(F)F)c2c1N | 10 | ? | -4 | i | 85% | 41*
C=C1NN(CC2CC2)C(=O)N1c1ccc(OCc2ccccc2)cc1 | . | -1 | . | . | . | .
CC(C)[C@H](NC(=O)N1CC(=O)Nc2ccccc21)C(=O)N[C@H](C(=O)O)c1ccccc1 | 30* | 0 | -7 | 13% | -3% | 0
CCC(c1nnnn1Cc1cccs1)N1CCN(c2nc3ccccc3s2)CC1 (centres undefined) | 6 | 13 | 3 | -26%[57.5 µM] | 17% | 1
CCOC(=O)c1cnc(-n2nc(C)cc2C)nc1NC | 9 | 0 | -5 | -14% | ? | 0
COc1cc(/C=C2\SC(=N)N(c3ccc(F)cc3)C2=O)ccc1O | 4 | 1 | 16 | i | -8% | 12
CCCCNC(=O)CN1C(=O)COc2ccc(S(=O)(=O)N3CCCC3)cc21 | 1 | 0 | -6 | -23% | 14% | 0
CCCc1ccc(OC(C)c2nc(-c3ccc(-n4cccc4)cc3)no2)cc1 (centres undefined) | 36* | 1 | -22 | -30% | 5% | 3
CCOC(=O)c1cnc(-n2nc(C)cc2C)nc1NC1CCCCC1 | -8 | 1 | 7 | -32% | 1µM* | 1
COc1cc(CC(=O)OCC(=O)Nc2ccccc2C#N)cc(OC)c1OC | 8 | 1 | -8 | -35% | 3% | 0
Nc1c(C(=O)c2ccccc2)sc2nsc(SCCN3CCOCC3)c12 | 11 | ? | -4 | i | 22% | 89*
COc1ccc(C2N=C(N)Nc3nc4ccccc4n32)cc1 (centres undefined) | 9 | 1 | -11 | 50µM* | 10% | 1
